We go through 38 compounds from PubChem BioAssay AID624481 (The Scripps Research Institute Molecular Screening Center, 2012).

In general, inhibition refers to the drop in the measured response relative to a control, in per cent.

Active and inactive are the calls of the source. Rule as the data show it: active = inhibition above about 50%; inactive = the rest.

The target in the test is Prolyl endopeptidase-like (Mus musculus) (UniProt Q8C167). The test is described as follows: purified PREPL inhibitors, PREPL inhibitor project, biochemical, gel-based competitive ABPP, fluorescence, HTS hits (AID 624481). The note with it: at 20 µM, active compounds read high.
Sequence of Prolyl endopeptidase-like (Mus musculus) (Q8C167 whole entry, looked up): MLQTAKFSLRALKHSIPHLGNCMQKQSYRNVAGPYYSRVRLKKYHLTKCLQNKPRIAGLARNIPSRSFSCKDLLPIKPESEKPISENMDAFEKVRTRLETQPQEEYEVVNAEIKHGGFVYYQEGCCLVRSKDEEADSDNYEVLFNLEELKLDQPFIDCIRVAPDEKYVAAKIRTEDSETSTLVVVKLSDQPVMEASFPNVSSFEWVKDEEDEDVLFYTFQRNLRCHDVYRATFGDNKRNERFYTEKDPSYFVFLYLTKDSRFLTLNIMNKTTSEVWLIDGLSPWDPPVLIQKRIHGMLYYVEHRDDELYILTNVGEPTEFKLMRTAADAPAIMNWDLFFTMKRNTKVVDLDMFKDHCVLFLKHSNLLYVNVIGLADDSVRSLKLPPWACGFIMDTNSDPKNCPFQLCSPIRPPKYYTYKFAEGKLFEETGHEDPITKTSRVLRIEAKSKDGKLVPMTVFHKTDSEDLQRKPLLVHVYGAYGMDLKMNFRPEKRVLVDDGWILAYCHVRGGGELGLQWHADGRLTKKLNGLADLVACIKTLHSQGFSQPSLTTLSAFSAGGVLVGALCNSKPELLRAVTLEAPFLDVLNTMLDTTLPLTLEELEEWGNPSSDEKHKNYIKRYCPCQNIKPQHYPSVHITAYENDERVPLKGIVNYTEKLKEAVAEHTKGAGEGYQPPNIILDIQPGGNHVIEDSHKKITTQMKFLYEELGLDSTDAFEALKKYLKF
With `O=S(=O)(c1ccc(-c2csc(=Nc3ccccc3)n2CCCN2CCOCC2)cc1)N1CCOCC1`, the inhibition is 57% (active). Regarding `CCCCC(CC)C(=O)Nc1cc(C(=O)NCCC)ccc1N1CCC2(CC1)CC(c1ccccc1)=NO2` (stereo not drawn), the inhibition was -141% (inactive). Turning to `COc1ccc(C(CCNCc2ccc(N(C)C)cc2)c2ccccc2)cc1` (stereo not drawn), the inhibition was -124% (inactive). Then `COc1ccc2c(CC(=O)Nc3ccc(N4CCOCC4)cc3)coc2c1`, with -44% (inactive). For the compound `Cc1ccc2nc(-c3ccccn3)c(NC3CCCC3)n2c1`, the inhibition was -23% (inactive). Then `CCN1/C(=C/c2ccc3ccc(C)cc3[n+]2CC)Sc2ccccc21`, with -19% (inactive).

In the case of `Cc1cc(NN=Cc2ccc(O)cc2)c2cccc(C)c2n1`, the inhibition is 1% (inactive).

Regarding `CC1CC(C)CN(C(=O)c2ccc3c(c2NCCO)C(=O)c2ccccc2C3=O)C1` (stereo not drawn), the inhibition was 7% (inactive). Then `CC[C@@H](C)[C@@H]1CN([C@@H](CN2CCC[C@H]2CN2C(N)=NC[C@@H]2Cc2ccccc2)C(C)C)C(=N)N1CCCC1CCCC1`, with -104% (inactive).

Regarding `CCc1ccc(Nc2n[n+](-c3ccccc3)c(-c3ccc(N(CC)CC)cc3)s2)cc1`, the inhibition was -100% (inactive).

As to `O=C(CSc1ccccc1F)Nc1ccc(N2CCOCC2)cc1`, the inhibition was -55% (inactive). The value for `O=C1c2c(O)ccc(O)c2C(=O)c2c(NCCNCCO)ccc(NCCNCCO)c21` was -46% (inactive). The value for `CNCCC(Oc1ccc(C(F)(F)F)cc1)c1ccccc1` (stereo not drawn) was -58% (inactive); that for `CC(C)C[C@@H]1CN=C(N)N1C[C@@H]1CCCN1C[C@@H](C(C)C)N1C[C@@H](Cc2ccccc2)N(CCCC2CCCC2)C1=N` was -52% (inactive). Consider `O=C(C1=C[C@@H](c2ccc(Br)cc2)C[C@@H](OCc2ccc(CO)cc2)O1)N1CCOCC1`, for which the inhibition was -26% (inactive). The value for `CN1CCN(CCCN2c3ccccc3Sc3ccc(Cl)cc32)CC1` was -90% (inactive); that for `CCC[C@@H](CN1CCC[C@H]1CN1C(N)=NC[C@H]1C(C)C)N1C[C@@H]([C@H](C)CC)N(CCCC2CCCC2)C1=N` was -68% (inactive). For the compound `Oc1c(CN2CCCC2)cc(COCc2ccccc2)c2cccnc12`, the inhibition is -64% (inactive). The value for `O=C1c2ccccc2C(=O)c2c1cccc2N1CCN(C/C=C/c2ccccc2)CC1` was -116% (inactive); that for `COc1ccc(N2CCN(c3nc4c(C)cccn4c(=O)c3/C=C(\C#N)C(N)=O)CC2)cc1` was -53% (inactive); that for `Cc1ccc2c(CC(=O)Nc3ccc(N4CCN(C)CC4)cc3C)coc2c1` was -3% (inactive). The value for `C#CCOCCOCCOCCNc1nc(N2CCN(C(=O)CCCCCCCCCCNC(=O)[C@H](CCCCN)n3cc(CCO)nn3)CC2)nc(N2CCN(C(=O)CCCCCCCCCCNC(=O)[C@H](CCCN=C(N)N)n3cc(C[C@@H](C)CC)nn3)CC2)n1` was -34% (inactive); that for `CCOc1ccc(Nc2c3ccccc3nc3ccccc23)cc1` was -58% (inactive).

On to `Cc1c(NCc2cc(Cl)cc(Cl)c2O)c(=O)n(-c2ccccc2)n1C`, for which the inhibition was -28% (inactive). Then `Oc1c(CN2CCOCC2)cc(COCc2ccccc2)c2cccnc12`, with -145% (inactive); and `Cc1c(C#N)c(N=CN(C)C)c(C(=O)c2ccc(Br)cc2)n1-c1ccc(Cl)cc1`, with -59% (inactive); and `Cc1cc2cc(CNC(=O)c3ccc(Br)o3)ccc2n1C`, with 38% (inactive). The value for `c1ccc(-c2nc3ccccn3c2NC2CCCC2)nc1` was -69% (inactive); that for `COc1cccc2cc(C(=O)C3=C(O)C(=O)N(CCN4CCOCC4)C3c3ccc(C(C)(C)C)cc3)oc12` (stereo not drawn) was -36% (inactive); that for `CSc1ccc2c(c1)N(CCC1CCCCN1C)c1ccccc1S2` (stereo not drawn) was -53% (inactive).

With `Cc1ccc(OCC(=O)Nc2ccc(N3CCN(C(=O)c4ccco4)CC3)cc2)cc1C`, the inhibition is 44% (inactive). Then `CCN1CCN(c2ccc(NC(=O)COc3ccc(Cl)cc3C)cc2)CC1`, with -7% (inactive); and `CCN1CCCC1CNC(=O)c1ccc2c(c1)NC(=O)/C(=C\c1ccc(OC)c(OC)c1)S2` (stereo not drawn), with 3% (inactive); and `Cc1ccccc1OCc1nnc(SCC(=O)Nc2ccc(N3CCOCC3)c(Cl)c2)n1C`, with -46% (inactive).

On to `c1ccc(N2CCN(c3nc(NCc4ccco4)c4ccccc4n3)CC2)cc1`, for which the inhibition is 94% (active).

Regarding `Oc1ccccc1-[n+]1c(-c2ccccc2)cc(-c2ccccc2)cc1-c1ccccc1`, the inhibition was -30% (inactive). The value for `CC[C@@H](C)[C@@H]1CN([C@@H](CN2CCC[C@H]2CN2C(N)=NC[C@H]2C(C)C)C(C)C)C(=N)N1CCc1ccc(Cl)c(Cl)c1` was -64% (inactive); that for `COc1ccccc1-[n+]1c(C)cc(/C=C2\Sc3ccccc3N2C)cc1C` was -27% (inactive).
